Results taken from PubChem BioAssay.
Records with an inconclusive call do not appear. Active and inactive are the calls of the source. Cut-off read from the data, not from the text of the source, unless noted: active = inhibition above about 80%; inactive = the rest.

Assays:
[1] = growth inhibition of DIPG glioma cells, dose response, cell-based, SU-DIPG-IV, MIPE4.0, CellTiter-Glo, qHTS (AID 1347063; cut-off not given, nearly all actives have AC50 up to about 30 µM;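 note: compound exposure lasted 48 hours before the viability readout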); details: SU-DIPG-IV viability, CellTiter-Glo ATP luminescence
[2] = SU-DIPG-VI glioma cell viability, MIPE4.0 library, CellTiter-Glo luminescence, qHTS (AID 1347066; cut-off not given, nearly all actives have AC50 up to about 30 µM;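 note: cells exposed to compound for 48 hours before readout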); details: CellTiter-Glo ATP luminescence
[3] = LFS_MB_P medulloblastoma growth inhibition, cell-based, chromothripsis tumors, cisplatin or BGB combos (AID 1671449); details: LFS_MB_P medulloblastoma cells;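 note: cells exposed for 96 hours; 0% = vehicle DMSO and 100% = killing by high DMSO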
[4] = HDN33 neuroblastoma growth inhibition, cell-based, chromothripsis tumors, cisplatin or BGB combos (AID 1671450); details: HDN33 neuroblastoma cells, stronger effect = higher value;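 note: cells exposed to compound for four days; 0% = vehicle DMSO and 100% = cell killing by high DMSO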
[5] = ICB984 medulloblastoma cell growth inhibition, synergistic combos for chromothripsis tumors, cisplatin or BGB combos (AID 1671451; call rule not given here;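 note: cells exposed for 96 hours before readout; 0% = vehicle DMSO and 100% = killing by high DMSO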); details: ICB984 medulloblastoma cells, drug combinations, stronger effect = higher value
[6] = LFS_MB_1R medulloblastoma cell growth inhibition, synergistic combos for chromothripsis tumors, cisplatin or BGB combos (AID 1671452); details: LFS_MB_1R medulloblastoma cells, stronger effect = higher value;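 note: cells exposed for 96 hours before readout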
[7] = HTB85 osteosarcoma cell growth inhibition, synergistic combos for chromothripsis tumors, BGB or cisplatin IC20 combos (AID 1671453); details: HTB85 osteosarcoma cells, drug combinations, stronger effect = higher value;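 note: cells exposed for 96 hours before readout; 0% = vehicle DMSO and 100% = high DMSO killing control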
[8] = MDA-MB-436 breast carcinoma cell growth inhibition, synergistic combos for chromothripsis tumors, BGB or cisplatin combos (AID 1671458; call rule not given here;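 note: cells exposed for 96 hours; 0% = vehicle DMSO and 100% = killing by high DMSO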); details: MDA-MB-436 breast carcinoma growth inhibition, drug combinations, stronger effect = higher value
[9] = growth inhibition of BT084 medulloblastoma cells, cell-based, ICGC_MB145, cisplatin and BGB IC40 combos (AID 1671461); details: drug combinations, stronger effect = higher value;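 note: cells exposed to drugs for 96 hours; 0% = vehicle DMSO and 100% = high DMSO full killing control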
[10] = growth inhibition of RCMB18 medulloblastoma cells, cell-based, cisplatin and BGB IC40 combos (AID 1671462); details: stronger effect = higher value;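 note: cells exposed to compound for four days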
[11] = growth inhibition of CRL1545 osteosarcoma cells, cell-based, cisplatin and BGB IC20 combos (AID 1671464); details: stronger effect = higher value;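 note: cells exposed to compound for 96 hours before readout; 0% = vehicle DMSO and 100% = high DMSO killing control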
[12] = growth inhibition of DIPG glioma cells, dose response, cell-based, SU-DIPG-XIII, MIPE4.0, CellTiter-Glo, qHTS (AID 1347061; cut-off not given, nearly all actives have AC50 up to about 37 µM;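 note: cells exposed to compound for 48 hours before readout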); details: SU-DIPG-XIII viability, CellTiter-Glo ATP luminescence
[13] = growth inhibition of DIPG glioma cells, dose response, cell-based, JHH-DIPG-1, MIPE4.0, CellTiter-Glo, qHTS (AID 1347062; cut-off not given, nearly all actives have AC50 up to about 27 µM); details: JHH-DIPG-1 viability, CellTiter-Glo ATP luminescence
[14] = target: ATP-dependent translocase ABCB1 (Homo sapiens) (UniProt P08183); assay: MDR1 (ABCB1) efflux transporter inhibition, cell-based (AID 377; in the data active = fluorescence slope change above about 50%); details: MDR1-expressing cells, fluorescent substrate accumulation slope; stronger effect = higher value; concentration not given here
Sequence of ATP-dependent translocase ABCB1 (Homo sapiens) (P08183 whole entry, looked up): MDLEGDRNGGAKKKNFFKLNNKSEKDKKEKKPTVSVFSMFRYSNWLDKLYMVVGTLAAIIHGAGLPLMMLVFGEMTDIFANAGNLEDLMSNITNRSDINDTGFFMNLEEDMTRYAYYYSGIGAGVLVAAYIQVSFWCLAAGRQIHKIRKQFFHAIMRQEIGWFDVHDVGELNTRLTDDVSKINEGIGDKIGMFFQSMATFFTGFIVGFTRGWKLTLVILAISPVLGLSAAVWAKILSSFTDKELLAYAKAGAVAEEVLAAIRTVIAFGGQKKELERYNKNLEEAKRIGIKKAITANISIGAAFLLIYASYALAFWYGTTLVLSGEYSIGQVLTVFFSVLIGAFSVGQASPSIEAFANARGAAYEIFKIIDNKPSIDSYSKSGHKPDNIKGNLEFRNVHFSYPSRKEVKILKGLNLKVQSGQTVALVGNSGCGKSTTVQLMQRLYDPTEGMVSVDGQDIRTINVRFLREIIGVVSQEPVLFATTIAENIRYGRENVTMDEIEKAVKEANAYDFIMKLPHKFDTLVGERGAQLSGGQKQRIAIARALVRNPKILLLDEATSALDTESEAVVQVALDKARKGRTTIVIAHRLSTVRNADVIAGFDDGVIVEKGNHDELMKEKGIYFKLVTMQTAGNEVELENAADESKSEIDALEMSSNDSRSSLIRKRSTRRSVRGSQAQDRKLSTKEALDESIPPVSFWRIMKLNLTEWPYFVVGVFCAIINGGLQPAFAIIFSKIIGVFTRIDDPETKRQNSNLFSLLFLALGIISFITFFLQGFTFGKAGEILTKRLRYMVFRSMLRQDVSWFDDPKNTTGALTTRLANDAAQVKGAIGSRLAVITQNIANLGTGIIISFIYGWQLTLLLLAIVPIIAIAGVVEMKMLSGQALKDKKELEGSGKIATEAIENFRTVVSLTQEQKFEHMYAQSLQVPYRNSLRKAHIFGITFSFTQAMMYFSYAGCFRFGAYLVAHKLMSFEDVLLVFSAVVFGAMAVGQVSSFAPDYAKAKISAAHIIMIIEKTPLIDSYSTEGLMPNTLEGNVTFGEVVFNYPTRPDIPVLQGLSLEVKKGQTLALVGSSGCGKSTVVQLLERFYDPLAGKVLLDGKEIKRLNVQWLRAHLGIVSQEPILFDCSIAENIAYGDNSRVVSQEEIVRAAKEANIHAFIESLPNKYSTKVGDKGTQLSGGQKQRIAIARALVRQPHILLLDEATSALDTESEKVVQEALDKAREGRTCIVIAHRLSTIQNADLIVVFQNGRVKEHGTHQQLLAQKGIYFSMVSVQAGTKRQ

[15] = system: Hepatitis C virus NS3 helicase; assay: HCV NS3 helicase inhibitors, primary screen, biochemical, fluorescence polarization, LOPAC1280 library (AID 687035; in the data active = inhibition above about 37%); details: Purified HCV NS3 helicase, Cy5-dT15 ssDNA binding fluorescence polarization; stronger effect = higher value; concentration not given here
[16] = Cy5 fluorescence quenching or enhancement artefacts, artefact control for HCV NS3 helicase inhibitor project, biochemical, LOPAC1280 (AID 687037; call rule not given here); details: Cy5-DNA-NS3h complex fluorescence interference counterscreen
[17] = at 0.5 µM, stronger effect = higher value
[18] = measured here: combination with BGB IC20, at 0.005 µM
[19] = measured here: combination with BGB IC40, at 0.005 µM
[20] = measured here: combination with BGB IC40, at 0.05 µM
[21] = measured here: combination with cisplatin, at 0.5 µM, stronger effect = higher value
[22] = measured here: combination with cisplatin, at 5 µM, stronger effect = higher value
[23] = measured here: with BGB IC20 combination, at 0.5 µM
[24] = measured here: with cisplatin IC20 combination, at 0.5 µM
[25] = measured here: 5 uM single agent, at 5 µM
[26] = measured here: combination with cisplatin, at 0.5 µM
[27] = measured here: combination with cisplatin, at 5 µM
[28] = measured here: with BGB IC20, at 0.5 µM
[29] = measured here: with BGB IC20, at 5 µM
[30] = measured here: with cisplatin IC20, at 0.5 µM
[31] = measured here: with cisplatin IC20, at 5 µM
[32] = measured here: BGB combination, at 0.5 µM
[33] = measured here: BGB combination, at 5 µM
[34] = measured here: cisplatin combination, at 0.5 µM
[35] = measured here: cisplatin combination, at 5 µM
[36] = cisplatin combination, at 0.5 µM
[37] = measured here: BGB IC40 combination 0.05 uM, at 0.05 µM
[38] = measured here: BGB IC40 combination, at 0.05 µM

SMILES: O=c1c(O)c(-c2ccc(O)c(O)c2)oc2cc(O)ccc12
- AC50 [1]: 18.7 µM (active)
- AC50 [2]: 29.6 µM (active)
- inhibition [3, 17]: -6.56% (inactive)
- inhibition [3, 18]: -16.9%
- inhibition [3, 19]: 5.59%
- inhibition [3, 20]: 5.54%
- inhibition [3, 21]: -17.1%
- inhibition [3, 22]: 11%
- inhibition ([4]; BGB combo, at 5 µM): -4.9%
- inhibition ([4]; at 0.5 µM): 4.36% (inactive)
- inhibition ([4]; cisplatin combo, at 5 µM): 3.02%
- inhibition [4, 23]: -4.05%
- inhibition [4, 24]: 5.86%
- inhibition ([4]; single agent, at 5 µM): -1.94%
- inhibition ([5]; BGB IC20 combo, at 0.005 µM): -15.9%
- inhibition ([5]; BGB IC40 combo, at 0.005 µM): -16.9%
- inhibition ([5]; BGB IC40 combo, at 0.05 µM): -3.67%
- inhibition ([5]; at 0.5 µM): -24.7% (inactive)
- inhibition ([5]; cisplatin combo, at 0.05 µM): -3.67%
- inhibition ([5]; cisplatin combo, at 0.5 µM): -43.4%
- inhibition ([5]; cisplatin combo, at 5 µM): -7.32%
- inhibition [5, 25]: -7.82%
- inhibition ([6]; at 0.5 µM): -4.27% (inactive)
- inhibition [6, 20]: -15.9%
- inhibition [6, 26]: -18.5%
- inhibition [6, 27]: -12.6%
- inhibition ([7]; at 0.5 µM): 3.31% (inactive)
- inhibition [7, 28]: -8.35%
- inhibition [7, 29]: 3.71%
- inhibition [7, 30]: 14.6%
- inhibition [7, 31]: 6.28%
- inhibition ([7]; single agent, at 5 µM): 8.35%
- inhibition ([8]; at 0.5 µM): -7.38% (inactive)
- inhibition [8, 32]: 5.2%
- inhibition [8, 33]: -2.65%
- inhibition [8, 34]: -24.9%
- inhibition [8, 35]: 5.5%
- inhibition ([9]; at 0.5 µM): -4.39% (inactive)
- inhibition [9, 36]: -0.071%
- inhibition ([9]; cisplatin combination, at 5 µM): -26.8%
- inhibition [9, 37]: 5.57%
- inhibition ([9]; single agent, at 5 µM): -4.55%
- inhibition ([10]; at 0.5 µM): -4.12% (inactive)
- inhibition ([10]; cisplatin combo, at 5 µM): 18.3%
- inhibition [10, 38]: 21.3%
- inhibition [10, 26]: -7.15%
- inhibition ([10]; single agent, at 5 µM): -9.89%
- inhibition ([11]; at 0.5 µM): -3.43% (inactive)
- inhibition [11, 23]: -7.45%
- inhibition [11, 24]: -1.43%
- inhibition ([11]; single agent, at 0.05 µM): 31.3%
- inhibition ([11]; single agent, at 5 µM): 6.36%

SMILES: Nc1ccc(S(=O)(=O)Nc2ncccn2)cc1
- outcome [12]: inactive
- outcome [13]: inactive
- outcome [1]: inactive
- outcome [2]: inactive

SMILES: CCn1nc(C(=O)O)c(=O)c2cc3c(cc21)OCO3
- fluorescence slope change [14]: 14.5% (inactive)
- inhibition [15]: -4% (inactive)
- fluorescence ratio (interference) [16]: 1 (inactive)
- inhibition [3, 17]: -4.36% (inactive)
- inhibition [3, 18]: -22%
- inhibition [3, 19]: -16.5%
- inhibition [3, 20]: -12.9%
- inhibition [3, 21]: -13.6%
- inhibition [3, 22]: -41.5%
- inhibition ([4]; BGB combo, at 5 µM): -23.8%
- inhibition ([4]; at 0.5 µM): -7.41% (inactive)
- inhibition ([4]; cisplatin combo, at 5 µM): -10.5%
- inhibition [4, 23]: -15.2%
- inhibition [4, 24]: -1.32%
- inhibition ([4]; single agent, at 5 µM): -41.5%
- inhibition ([5]; BGB IC20 combo, at 0.005 µM): -15.8%
- inhibition ([5]; BGB IC40 combo, at 0.005 µM): -16.7%
- inhibition ([5]; BGB IC40 combo, at 0.05 µM): -9.96%
- inhibition ([5]; at 0.5 µM): -5.52% (inactive)
- inhibition ([5]; cisplatin combo, at 0.05 µM): -9.96%
- inhibition ([5]; cisplatin combo, at 0.5 µM): -1.52%
- inhibition ([5]; cisplatin combo, at 5 µM): -43.4%
- inhibition [5, 25]: -20.7%
- inhibition ([6]; at 0.5 µM): -36.2% (inactive)
- inhibition [6, 20]: -30.8%
- inhibition [6, 26]: -40.5%
- inhibition [6, 27]: 15.7%
- inhibition ([7]; at 0.5 µM): -28.8% (inactive)
- inhibition [7, 28]: -63%
- inhibition [7, 29]: 5.32%
- inhibition [7, 30]: -29.8%
- inhibition [7, 31]: -12.6%
- inhibition ([7]; single agent, at 5 µM): -6.73%
- inhibition ([8]; at 0.5 µM): -10.8% (inactive)
- inhibition [8, 32]: -3.35%
- inhibition [8, 33]: -16.6%
- inhibition [8, 34]: -23.3%
- inhibition [8, 35]: -13.2%
- inhibition ([9]; at 0.5 µM): -21.7% (inactive)
- inhibition [9, 36]: -15.5%
- inhibition ([9]; cisplatin combination, at 5 µM): -34.6%
- inhibition [9, 37]: -12.7%
- inhibition ([9]; single agent, at 5 µM): -10.2%
- inhibition ([10]; at 0.5 µM): -22.9% (inactive)
- inhibition ([10]; cisplatin combo, at 5 µM): -5.51%
- inhibition [10, 38]: -14.3%
- inhibition [10, 26]: -7.95%
- inhibition ([10]; single agent, at 5 µM): -10.2%
- inhibition ([11]; at 0.5 µM): -33.4% (inactive)
- inhibition [11, 23]: -23%
- inhibition [11, 24]: -38.6%
- inhibition ([11]; single agent, at 0.05 µM): 5.27%
- inhibition ([11]; single agent, at 5 µM): 10.4%
